Screen size: about 340,000 compounds; about 3,300 (0.97%) were called active. Another 9% or so got no clear call; they are omitted. Calls follow the shape of the dose curve; as a rule, active = well fitted inhibition curve with a large enough effect; inconclusive = small, poorly fitted or top-dose-only effect, or effect the other way; inactive = flat fitted curve, though single readings scatter. This is one part of the list.
Potency is read from the fitted curve at half-maximal effect.

A short description of this experiment: qHTS Assay for Modulators of miRNAs and/or Inhibitors of miR-21. Also: nearly all actives have a fitted effect of over 55% in size. As to conditions: HeLa miR-21-FLuc reporter, luciferase luminescence, 48 h; actives lower the signal. An excerpt: MLSCN Grant: 1 R21 NS059478-01 Assay Provider: Qihong Huang, The Wistar Institute NCGC Assay Overview: MicroRNAs (miRNAs) are endogenously encoded small (~20-25 nucleotides), nonprotein-coding RNAs that are involved in post-transcriptional repression of target messenger RNAs (mRNAs) (Le and Hannon, 2004). Estimated to be involved in the regulation of 30% of all protein-coding mRNAs (Filipowicz et al., 2008), miRNAs play a significant role in many biological processes including cellular differentiation and tissue development (Ghildiyal and Zamore, 2009).
NCGC Assay Protocol Summary: Reagents: HeLa cells stably expressing firefly luciferase (FLuc) under the control of a CMV promoter (upstream) and a miR-21 binding sequence directly downstream of the gene. These cells endogenously express miR-21. Control compounds used were compound C3 (provided by collaborator), N6-phenyladenosine (MP Biomedicals, 0215379625), and DMSO. Assay Summary: 6uL of HeLa miR-21-FLuc cells in assay buffer (DMEM, Invitrogen #21063-029; 10% FBS, HyClone #SH30071.03) were dispensed at 2000cells/well (3.3 x 10^5 cells/mL) into Greiner solid-white TC-treated 1536-well plates using a Multidrop Combi (Thermo Fisher Scientific). Plates were incubated for one hour at 37 degree Celsius, 95% humidity, 5% CO2. These assay plates were then treated with 23nL of compound or DMSO using a Kalypsys pin tool, which allows for delivery of a 24-point titration of each compound to the assay plate, with a final compound concentration ranging from approximately 40uM to 5pM. Assay plates were then incubated for 48 hours. After incubation, plates were allowed to come to RT for one hour prior to delivery of 3uL of 3X luciferase detection reagent. After a 15 minute incubation to allow for cell lysis, luciferase activity was measured using a ViewLux CCD imager (PerkinElmer), with an average exposure time of 2-12 seconds. Keywords: NIH Roadmap, MLPCN, MLSMR, qHTS, miR-21, microRNA, firefly luciferase, FLuc.
A general note: In qHTS, concentration-response curves come from the screen itself.
As to `O=C(COc1ccccc1[N+](=O)[O-])Nc1ccc2c(c1)OCO2`, the Potency is 3.29 µM (active).

`O=C(NCc1ccccc1)c1cccc(COc2ccc3c(c2)CCC3)c1`: the Potency was 0.585 µM (active).

`O=[N+]([O-])c1ccccc1/C=C/c1ccc2ccccc2n1`: the Potency was 1.31 µM (active).

Consider `COc1cc(CCC(C)=O)ccc1OC(=O)c1c(F)cccc1Cl`, for which the Potency is 2.93 µM (active).

Turning to `COc1ccc(CNc2nc3nc(C)c(Cl)c(C)n3n2)cc1`, the Potency is 16.5 µM (active).

With `COc1ccc(-c2cc3ccc(O)cc3oc2=O)cc1OC`, the Potency was 18.5 µM (active).

Regarding `CC(C)c1ccc(NC(=O)C(c2ccccc2)N2CC(=O)Nc3ccccc32)cc1` (stereo not given), the Potency was 13.1 µM (active).

Turning to `O=C(NC1CCCC1)c1cc(-c2ccccc2Cl)on1`, the Potency was 1.65 µM (active).

On to `Cc1cccc(NC(=O)C(=O)NCCCc2ccccc2)c1`, for which the Potency is 16.5 µM (active).

Turning to `COc1cc(C)ccc1OCc1cc(C(=O)N(C)CCCN2CCOCC2)no1`, the Potency is 6.56 µM (active).

Regarding `CNc1oc(-c2ccc(Cl)cc2)nc1C#N`, the Potency is 3.29 µM (active).

Turning to `CN1CCc2c(sc3c2C(=O)NC(c2cccc(OC(=O)c4cccs4)c2)N3)C1` (stereo not given), the Potency was 18.5 µM (active).

On to `N#Cc1c(/N=C/c2cccs2)sc2c1CCCCC2`, for which the Potency is 0.464 µM (active).

Take `Cc1ccc(-n2nc3cc(C)c(NC(=S)NC(=O)/C=C/c4ccco4)cc3n2)cc1`: the Potency is 3.69 µM (active).

`Cc1ccc(/C=N/c2sc3c(c2C#N)CCC3)s1`: the Potency was 0.261 µM (active).

`CCOCCn1c(N2CCN(c3ccccc3)CC2)nc2c1c(=O)[nH]c(=O)n2C`: the Potency is 6.56 µM (active).

Consider `CC(=O)Nc1ccc(N=Nc2ccccc2)cc1`, for which the Potency was 1.65 µM (active).

For `COc1ccc(-c2csc(N3CCSCC3)n2)cc1`, the Potency was 10.4 µM (active).

For the compound `Cc1nnc2n(c1=O)N=C(c1ccc(Cl)cc1)CS2`, the Potency is 1.65 µM (active).

For `Cc1cc(C)c(C#N)c(SCc2nnc(-c3ccccc3[N+](=O)[O-])o2)n1`, the Potency was 3.69 µM (active).

Regarding `Cc1cccc(C(=O)OCC(=O)c2ccc3c(c2)OCO3)c1O`, the Potency was 1.85 µM (active).

Regarding `O=C(Nc1ccc(N2CCOCC2)cc1)c1nc2ccccc2s1`, the Potency was 0.0826 µM (active).

For the compound `Cc1ccc2oc(C(=O)N(C)Cc3ccon3)c(C)c2c1`, the Potency is 4.14 µM (active).

`COc1ccc(Nc2oc(-c3ccccc3)nc2C#N)cc1`: the Potency is 1.85 µM (active).

With `c1csc(-c2nn3c(C4COc5ccccc5O4)nnc3s2)c1` (stereo not given), the Potency was 16.5 µM (active).

Take `COc1ccc(-c2nc3c4ccccc4ccn3c2CN2CCOCC2)cc1OC`: the Potency was 6.56 µM (active).

With `CCC(=O)Nc1ccc(-c2ccc(N3CCCCC3)nn2)cc1`, the Potency is 4.14 µM (active).

Take `CN(C(=O)c1cccc(COc2ccc(Cl)cc2Cl)c1)c1ccccc1`: the Potency is 2.61 µM (active).

Regarding `CCC(=O)Nc1ccc(-c2csc(C)n2)cc1`, the Potency was 7.36 µM (active).

For the compound `O=C(c1ccc(-c2ccc([N+](=O)[O-])cc2Cl)o1)N1CCOCC1`, the Potency was 10.4 µM (active).

In the case of `O=[N+]([O-])c1ccc(/C=N/N2CCCCC2)cc1`, the Potency was 5.21 µM (active).

As for `Cc1ccccc1OCc1nc2ccccc2c(=O)n1N`, the Potency is 16.5 µM (active).

With `c1ccc2c(c1)ccc1nnc(SCc3ccc4c(c3)OCCO4)n12`, the Potency is 16.5 µM (active).

With `Clc1ccc(-c2nnc(N3CCOCC3)o2)cc1`, the Potency was 18.5 µM (active).

As to `Cc1ccccc1OCC(O)Cn1nnc2ccccc21` (stereo not given), the Potency was 7.36 µM (active).

Regarding `Oc1ccc(NC(=S)N=Nc2c(O)[nH]c3ccccc23)cc1`, the Potency is 11.7 µM (active).

Regarding `O=C1c2ccccc2C(=O)c2c1cccc2N1CCOCC1`, the Potency was 11.7 µM (active).

As to `CC(C)Oc1ccc2c(=O)c(-c3ccccc3)coc2c1`, the Potency is 0.464 µM (active).

On to `O=C(CSc1cccs1)Nc1cccc2ccccc12`, for which the Potency is 10.4 µM (active).

For `COc1ccc(-c2coc3cc(O)ccc3c2=O)cc1OC`, the Potency was 13.1 µM (active).

As to `CCCCOC(=O)c1sc2nc(C)cc(C)c2c1N`, the Potency was 5.85 µM (active).

Consider `Nn1c(COc2ccc(Cl)cc2)nc2ccccc2c1=O`, for which the Potency is 7.36 µM (active).

On to `COc1ccc(-c2cn3cc(Cl)ccc3n2)cc1OC`, for which the Potency is 13.1 µM (active).

On to `C/C(=N\NC(=O)c1nn(C)c(C)c1Br)c1cccc(NC(=O)c2ccc(F)cc2)c1`, for which the Potency was 1.85 µM (active).

Turning to `Cc1ccc(/C(N)=N/OC(=O)c2ccc(C)cc2Cl)cc1`, the Potency is 0.261 µM (active).

For `CCN(CC)CCN(C(=O)c1ccc2ncsc2c1)c1nc2cc3c(cc2s1)OCO3`, the Potency was 1.04 µM (active).

`O=C(CSc1ncccc1-c1nc2ccccc2[nH]1)N1CCc2ccccc21`: the Potency was 5.21 µM (active).

`Clc1ccc(OCCSc2ncccn2)c(Br)c1`: the Potency is 1.31 µM (active).

Take `O=C(OCc1csc(-c2ccccc2)n1)c1ccc(O)cc1`: the Potency is 14.7 µM (active).

For `COc1ccc(-c2cc(C(=O)NC3CCCC3)no2)cc1`, the Potency is 1.17 µM (active).

In the case of `O=C(COc1ccccc1Cl)Nc1ccccc1C(=O)N1CCCCC1`, the Potency was 6.56 µM (active).

Consider `O=c1cc(-c2ccc(O)cc2)oc2ccccc12`, for which the Potency was 7.36 µM (active).

With `CC(C)(C)C(=O)Nc1nnc(CCc2ccccc2)s1`, the Potency is 2.93 µM (active).

Turning to `COc1c2c(cc3oc(=O)ccc13)OC(C)(C)C=C2`, the Potency is 18.5 µM (active).

For `CC1CCN(C(=S)NCCc2ccccc2)CC1`, the Potency was 2.93 µM (active).

For `Cc1nn(-c2ccc(F)cc2)c(Cl)c1/C=N/NC(=O)c1cccs1`, the Potency is 2.93 µM (active).

Regarding `CCc1cc2c(SCC(=O)c3ccccc3)ncnc2s1`, the Potency is 8.26 µM (active).

With `CCC(C)C(=O)N1CCc2cc(-c3csc(N)n3)ccc21` (stereo not given), the Potency is 1.65 µM (active).

For `Cc1[nH]n(C(N)=S)c(=O)c1N=Nc1ccc2ccccc2c1`, the Potency was 1.47 µM (active).

As to `COc1ccccc1/C=C/C=N/Nc1cccc(C(=O)O)c1`, the Potency is 0.185 µM (active).

For `O=C(OCc1csc(-c2ccccc2)n1)c1ccccc1O`, the Potency is 9.27 µM (active).

As to `CN1CCN(/N=C/c2ccc(Br)cc2)CC1`, the Potency was 14.7 µM (active).

In the case of `N#Cc1ccccc1NC(=O)c1ccc2c(Cl)c3c(nc2c1)CCCC3`, the Potency is 2.93 µM (active).

Consider `O=C(Cc1ccccc1[N+](=O)[O-])NCc1ccc2c(c1)OCO2`, for which the Potency was 10.4 µM (active).

Turning to `Cc1cc(C(=O)N/N=C/c2c(C)nn(-c3ccccc3)c2C)c(C)o1`, the Potency was 8.26 µM (active).
